TROY signal inh: TROY signaling inhibition; Q293 LMP1-TROYcd NF-kB luciferase reporter, 4 h; inhibition, % at 10 µM; actives 0.98% (n = 360,000); AID 1347056;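 active means compounds whose plate-normalised and pattern-corrected inhibition of the luciferase reporter signal at the single screening dose is 50% or more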
TWEAK Fn14 block: inhibitors of TWEAK-Fn14 interaction signaling; AID 1159606; TWEAK-stimulated Fn14 reporter cells, luciferase luminescence, 8 h; inhibition, % at 10 µM; actives 2% (n = 360,000); in the data active means inhibition above about 50%
LGR2 inh: blocks bursicon-induced cAMP signaling via Drosophila LGR2. inhibition, % at 9.99 µM. HEK293 LGR2, CRE-luciferase, bursicon-stimulated, 4 h. actives 0.35% (n = 380,000). AID 720647;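 active means drop in luminescence signal, shown as inhibition above about 50% in the replicate tests, limit read from the data, passing the limit was not always enough; inconclusive means probably only some replicates passing the limit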;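 further: agonist challenge used bursicon conditioned medium at about half maximal strength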
HSP90 refold inh: inhibitors of HSP90 luciferase refolding in rabbit reticulocyte lysate; luciferase refolding luminescence, 3 h; AID 1789; actives 0.91% (n = 290,000); inhibition, % at 5.6 µM;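 active means inhibition above the screen-wide mean plus 3 SD, computed separately per campaign, cut at about 16% in these data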;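 further: 0% = DMSO wells and 100% = 60 µM geldanamycin wells; inhibitors lower the luminescence because luciferase stays unfolded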
HSP90 inh confirm: confirmation of HSP90 inhibitors. actives 64% (n = 2,300). AID 1846. shares compounds with HSP90 refold inh. inhibition, % at 5.9 µM. rabbit reticulocyte lysate, luciferase refolding luminescence, 3 h; in the data active means inhibition above about 18%;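 further: 0% = vehicle wells and 100% = reference inhibitor wells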
luciferase ctr: firefly luciferase inhibition, HSP90 counter-screen | AID 1847 | shares compounds with HSP90 refold inh | purified native firefly luciferase, luminescence | inhibition, % at 5.9 µM | actives 48% (n = 2,300);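 active means inhibition above the mean inhibition of all tested sample wells plus 3 SD, cut at about 10% in these data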;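 further: 0% = DMSO with luciferase and 100% = wells lacking luciferase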
Target sequence (P08659 whole entry, looked up): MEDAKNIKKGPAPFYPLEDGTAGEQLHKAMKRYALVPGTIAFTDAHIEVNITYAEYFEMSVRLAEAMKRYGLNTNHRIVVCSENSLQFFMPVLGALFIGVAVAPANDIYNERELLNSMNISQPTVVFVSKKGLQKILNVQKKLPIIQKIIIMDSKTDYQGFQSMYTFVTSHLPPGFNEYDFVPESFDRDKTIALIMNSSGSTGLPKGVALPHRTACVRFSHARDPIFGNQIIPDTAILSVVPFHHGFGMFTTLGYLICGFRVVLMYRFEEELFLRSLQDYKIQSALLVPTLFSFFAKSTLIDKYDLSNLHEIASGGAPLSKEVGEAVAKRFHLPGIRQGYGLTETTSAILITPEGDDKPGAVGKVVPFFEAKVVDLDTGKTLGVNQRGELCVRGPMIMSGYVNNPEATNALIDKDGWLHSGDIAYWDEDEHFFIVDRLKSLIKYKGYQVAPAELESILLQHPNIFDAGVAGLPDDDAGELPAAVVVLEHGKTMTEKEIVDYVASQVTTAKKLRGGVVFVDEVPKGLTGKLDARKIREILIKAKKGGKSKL
Starred values were filed as active, the others as inactive; u = inconclusive; x = no result given. Shown are actives, neighbours in structure and some others; about 2.2% of the full set was active somewhere.

SMILES	TROY signal inh	TWEAK Fn14 block	LGR2 inh	HSP90 refold inh	HSP90 inh confirm	luciferase ctr
Cc1ccc2nc(Cl)c(/C=N/Nc3ccc(C(=O)O)cc3)cc2c1	26.2	51.0*	-70.7	28.8*	17.9*	-10.2
COCCNC(=S)NNc1cccc(C(=O)O)c1	-47.1	-8.8	11.2	18.2*	9.0	7.3
C=CCc1ccc(OCc2ccc(C(=O)OC)o2)c(OC)c1	-44.8	-16.5	x	24.6*	55.0*	-23.2
COC(=O)c1sc(NC(=O)c2cc3c(s2)CCCC3)nc1C	-10.3	11.6	x	11.4	x	x
O=C(C1CCC1)N1CC[C@@H]2[C@H](CO)Nc3ccc(-c4cccc(F)c4)cc3[C@@H]21	x	x	-9.4	x	x	x
CCOC(=O)c1ccc(-c2ccc(/C=N/NC(=O)CN(c3cccc(C)c3)S(C)(=O)=O)o2)cc1	-4.3	7.0	-18.9	7.0	x	x
O=C(O)c1ccc(N/N=C/c2ccncc2)cc1	0.6	35.4	0.9	6.2	x	x
C[C@H]1CN([C@@H](C)CO)C(=O)c2cccc(NC(=O)Nc3cccc4ccccc34)c2O[C@H]1CN(C)S(=O)(=O)c1ccccc1	x	x	5.2	x	x	x
CCc1ccc(C2=NN(C(=O)OC)C(O)(C(F)(F)F)C2)cc1 (stereo unspecified)	22.8	29.6	-18.9	39.6*	64.5*	48.8*
Cc1ccc(C(=O)Nc2ccc3c(c2)OCCO3)cc1	42.7	84.0*	66.5*	57.8*	74.5*	62.7*
C/C(=N\NC(=S)NC1CCCCC1)c1ccc(O)cc1	-4.2	-2.9	-33.8	-1.0	x	x
Cc1ccc(S(=O)(=O)N(C)C[C@@H]2Oc3ccc(NC(=O)C4CC4)cc3CC(=O)N([C@H](C)CO)C[C@@H]2C)cc1	x	x	-11.7	x	x	x
COCCOC(=O)c1[nH]c2c(c1C)C(=O)CC(c1cc(OC)c(OC)c(OC)c1)C2 (stereo unspecified)	5.9	18.8	-12.2	0.6	x	x
N#CC1=C2C=CC=CN2CC1=O	23.0	9.2	x	20.1*	3.7	-2.0
Cc1ccc2[nH]c(=O)c(COC(=O)C3CCCCC3)cc2c1	3.5	-8.9	-12.7	43.8*	-0.6	-16.1
NC(=O)c1ccc(NC(=O)Nc2ccc3c(c2)OCO3)cc1	-32.9	-0.1	-9.3	1.9	x	x
CCc1cc(C(=O)c2ccccc2)c(N)s1	5.0	-0.9	-32.8	20.6*	-3.0	-9.8
COc1ccc(N(Cc2ccccc2)C(=O)CSc2nnc(Cn3nnc4ccccc43)o2)cc1	19.6	-3.7	x	1.9	x	x
CO[C@@H]1CN(C)C(=O)c2cc(NC(C)=O)ccc2OC[C@H](C)N(Cc2nccs2)C[C@@H]1C	x	x	4.1	x	x	x
COc1cc(/C=N/NS(=O)(=O)c2ccc(C)cc2)ccc1OCc1ccc(C(=O)O)cc1	-69.9	-13.0	42.5	65.5*	-2.6	-11.0
O=C(/C=C/c1ccc(F)cc1)N1CCN(S(=O)(=O)/C=C/c2ccccc2)CC1	-0.9	8.4	17.2	-1.7	x	x
CC(=O)N(C)C[C@H]1[C@H](c2ccc(-c3cccc(C#N)c3)cc2)[C@@H](CO)N1C(C)=O	x	x	-0.3	x	x	x
Cc1ccc(CC(=O)N/N=C/c2ccc3c(c2)OCO3)cc1	-41.4	-9.9	-18.4	20.4*	-4.7	-13.9
O=C(Sc1cccc2cccnc12)c1ccc(F)cc1	x	x	23.5	5.0	x	x
CCc1nnc(N/N=C/c2c(Cl)cccc2Cl)n1N	3.1	11.9	10.6	56.5*	-4.0	-8.7
SMILES	TROY signal inh	TWEAK Fn14 block	LGR2 inh	HSP90 refold inh	HSP90 inh confirm	luciferase ctr
Cc1ccc(C(=O)Nc2ccc3c(c2)OCO3)cc1	23.9	52.8*	x	66.3*	52.0*	38.1*
Nc1c(C(=O)Nc2cccc(C(=O)O)c2)sc2nc3c(cc12)CCCC3	-49.3	29.3	76.0*	91.4*	97.1*	89.7*
N#Cc1ccc(-c2ccc(C3[C@@H]4CN(C(=O)c5ccc6c(c5)OCO6)C[C@H]3N4)cc2)cc1 (stereo partly specified)	x	x	2.3	x	x	x
C[C@H](CO)N1C[C@H](C)[C@@H](CN(C)C)Oc2ccc(NC(=O)CCCN(C)C)cc2CC1=O	x	x	10.2	x	x	x
COc1cc(OC)cc(-c2nnc(Nc3nc4c(F)cccc4s3)o2)c1	-1.6	0.0	x	5.3	x	x
Cc1cc(C(=O)CSc2nc3ccccc3[nH]2)c(C)n1CC1CCCO1 (stereo unspecified)	41.8	19.5	x	48.6*	66.5*	67.0*
COc1ccccc1C#Cc1cnc2c(c1)C(=O)N([C@H](C)CO)C[C@@H](C)[C@H](CN(C)C(=O)c1ccc3c(c1)OCO3)O2	x	x	-7.5	x	x	x
O=C(c1ccncc1)N1CC[C@H]2[C@H](CO)Nc3ccc(-c4ccccc4)cc3[C@H]21	x	x	-17.0	x	x	x
CC(=O)c1cccc(NC(=O)c2ccc3c(c2)CCN3S(=O)(=O)c2ccccc2)c1	49.5	73.8*	3.5	19.5*	1.8	-5.6
CC(C)(C)c1ccc(C(=O)c2c[nH]c(C(=O)O)c2)cc1	13.9	50.4*	-68.7	53.5*	62.6*	2.7
COc1ccc(OC)c(Nc2nc(-c3sc(NC(=O)c4ccccc4)nc3C)cs2)c1	x	x	x	27.2*	19.1*	-4.9
CC(=O)c1cc(-c2ccccc2)n(CCC(=O)NC2CCCC2)c1C	-12.3	4.6	x	2.8	x	x
c1ccc(-c2noc(-c3ccc4ccccc4c3)n2)nc1	85.9*	105.0*	x	78.3*	96.7*	91.5*
N#C[C@@H]1[C@H](c2ccc(C3=CCCCC3)cc2)[C@H](CO)N1S(=O)(=O)c1cccc(F)c1	x	x	-2.8	x	x	x
COCCn1c(C)cc(C(=O)COC(=O)C23CC4CC(CC(O)(C4)C2)C3)c1C	65.0*	76.0*	x	34.9*	46.2*	33.3*
COc1cccc(NC(=O)c2nc(SC)ncc2Cl)c1	13.6	-1.5	-1.8	1.7	x	x
CN1C(=O)c2cc(NC(=O)c3ccc(F)cc3)ccc2OC[C@@H]2O[C@@H](CC(=O)NC3CCC3)CC[C@H]21	x	x	2.3	x	x	x
C=COC(=O)CSc1nc(-c2cccs2)ccc1C#N	-53.4	-36.0	-96.0	33.3*	-3.4	-13.4
CCC(=O)N1CC2(C1)[C@@H](c1ccccc1)[C@@H](CO)N2CC1CC1	x	x	3.2	x	x	x
CS(=O)(=O)Nc1cccc(NC(=O)c2cccc3c(-c4cccc(C(N)=O)c4)coc23)c1	6.5	34.8	-16.8	x	x	x
Cc1ccc(C(=O)Nc2ccc3c(c2)OCCO3)c(Cl)c1	42.9	89.5*	82.4*	58.8*	75.3*	67.6*
O=C(C[C@@H]1C=C[C@@H](NS(=O)(=O)c2cccc(F)c2)[C@H](CO)O1)N1CCCCC1	x	x	7.1	x	x	x
Cc1cc(NC(=O)c2ccc3c(c2)OCO3)no1	-31.6	11.0	3.2	5.7	x	x
CN1Cc2sc(NC(=S)NC(=O)c3ccccc3)c(C#N)c2CC1(C)C	x	x	9.4	17.3*	31.1*	15.3*
O=C(N/N=C/c1cccs1)c1ccccn1	-23.4	4.7	-17.6	4.5	x	x

Assay outcomes as filed in PubChem.
